Test results reported in ChEMBL document CHEMBL3988442, “University of Dundee, Small-Polar-MMV Screening Library” (2021).
Screen size: about 48,000 compounds; about 13,000 (27%) showed an effect of 50% or more. Some of the results follow.

system: Wolbachia pipientis; test: Anti-Wolbachia Cell-Based Screen; format: functional; design: scale not given: in the data most compounds retested in dose-response had high values; conditions: 5 µM

Point of comparison: CN1CCCC(c2cccc(CCC(=O)NCc3ccccn3)n2)C1 (stereo not drawn), “Percent Effect” value 93.1%. Against it:
- CCSc1ccccc1C(=O)N1CCC(S(=O)(=O)c2nncn2C)CC1 — lower, -2.113%
- O=C(CCN1CCc2cncnc2C1)N1CCc2sccc2C1 — lower, -13.17%
- CCCN(Cc1nc2ccccc2[nH]1)Cc1ccccc1OC — lower, -7.618%
- CNC(=O)C(CC(C)C)NC(=O)c1cccc(-c2n[nH]c(C)n2)c1 (stereo not drawn) — lower, -1%
- Cc1n[nH]c(C)c1NC(=O)CCc1cccc(C2CCCN(C)C2)n1 (stereo not drawn) — higher, 122.5%
- CC(=O)N1CCCN(C(=O)NCc2ccccn2)CC1 — lower, -1.258%
- CNC(=O)CCc1cccc(C2CCCN(c3cc(C)ncn3)C2)n1 (stereo not drawn) — higher, 97.41%
- COCC1CCN(C(=O)c2cccc(S(=O)(=O)NCC3(C)COC3)c2)C1 (stereo not drawn) — lower, -10.59%
- O=C(CCc1ccccn1)NC1CCCN(C2Cc3ccccc3C2)C1 (stereo not drawn) — lower, 4.048%
- Cc1cnc(CN(C)C2CCN(CC(=O)Nc3c(C)n[nH]c3C)C2)o1 (stereo not drawn) — lower, -8.354%
- Cc1n[nH]c(C)c1NC(=O)CN1CCc2c(nc(C3CC3)n2C)C1 — lower, 10.04%
- CN1CCCC(c2cccc(CCC(=O)NCC3(C)COC3)n2)C1 (stereo not drawn) — higher, 99.75%
- CN1CCN(C(=O)c2cccc(S(=O)(=O)NCC3(C)COC3)c2)CC1 — lower, -15.33%
- O=C(Cn1cc(C(=O)O)ccc1=O)Nc1cc(F)ccc1F — lower, -7.497%
- Cc1[nH]ccc1C(=O)NC1CCC(N2C(=O)CCC2=O)CC1 (stereo not drawn) — lower, -10.09%
- Cc1cc(C)c(CNC(=O)NCCCNc2ccccn2)c(=O)[nH]1 — lower, 5.95%
- CCc1noc(CS(=O)(=O)Cc2nc(Cc3ccccc3)no2)n1 — lower, 6.103%
- CN1CCCC(c2cccc(CCC(N)=O)n2)C1 (stereo not drawn) — higher, 113.5%
- CN1CCC(c2cccc(CCC(=O)NCC(N)=O)n2)CC1 — higher, 102.3%
- O=C(CCc1ccccn1)NC1CCN(c2cccc(Cl)c2)C1 (stereo not drawn) — lower, 3.633%
- CS(=O)(=O)N[C@@H]1CCN(Cc2ccncc2)[C@H]1Cc1cccnc1 — lower, -7.843%
- COc1ccccc1C(O)Cn1cc(C(=O)NCC2CC2)nn1 (stereo not drawn) — lower, -12.95%
- O=C(NCC1CCCO1)c1cc(COc2ccccc2F)[nH]n1 (stereo not drawn) — lower, -5.725%
- CCNC(=O)N(C)Cc1ccc(SC)c(OC)c1 — lower, -16.12%
- O=C(NCC1CC1)c1nc2c(o1)CN(CC1CC1)C2.O=C(O)C(F)(F)F — lower, -8.922%
- COc1cc(CCNC(=O)NCCC2CCCO2)ccc1C (stereo not drawn) — lower, -11.71%
- COc1cc(C(=O)NCC2CCCO2)nc2c(C)cc(F)cc12 (stereo not drawn) — higher, 102.3%
- CCNC(=O)c1cc(OC)c2cc(F)cc(C)c2n1 — higher, 114.2%
- COc1cc(C(=O)NCC2CC2)nc2c(C)cc(F)cc12 — lower, 82.93%
- COc1cc(C(=O)NC(C)C)nc2c(C)cc(F)cc12 — higher, 104.7%
- COc1ccc(F)cc1C(C)NC(=O)c1nnc(C)s1 (stereo not drawn) — lower, 1.178%
- Cc1cc(C(=O)NC(C)C(=O)Nc2cc(F)ccc2C)nc(C)n1 (stereo not drawn) — lower, -4.486%
- COc1ccccc1[S+]([O-])CC(=O)NCc1cc(F)cc(F)c1 (stereo not drawn) — lower, -8.178%
- CS(=O)(=O)c1ccc(CNC[C@H]2COCc3nc4ccccc4n32)cc1 — lower, -0.06058%
- CN1CC[C@H]2CN(C(=O)c3ccc4sc5c(c4c3)CCNC5=O)C[C@H]21 — lower, 3.711%
- CCN(CC)C(=O)Cn1cc(C(=O)NCCCc2scnc2C)nn1 — lower, 7.072%
- CC(C)(C)C(O)CN1CCN(CC(=O)NC(C2CC2)C2CC2)CC1 (stereo not drawn) — lower, 12.33%
- O=C(C1CCSCC1)N1CC[C@H]2OCC[C@@]2(COCC2CC2)C1 — lower, -16.75%
- Cc1nc(S(=O)(=O)CCn2cccn2)n(C2CCCCC2)c1C — lower, -17.58%
- N#Cc1ccc(SCCCO)c(F)c1 — lower, -3.443%
- O=C(C[C@@H]1COC[C@H]2CN(Cc3ccc(F)cc3)C[C@@H]12)N1CCOCC1.O=C(O)C(F)(F)F — lower, 19.83%
- O=C(C[C@@H]1COC[C@H]2CN(C3CCCC3)C[C@@H]12)NCc1cccnc1.O=C(O)C(F)(F)F.O=C(O)C(F)(F)F — higher, 105.3%
- O=C(C[C@@H]1COC[C@H]2CN(C(=O)c3cccnc3)C[C@@H]12)N1CCCC1.O=C(O)C(F)(F)F — higher, 97.49%
- O=C(C[C@@H]1COC[C@H]2CN(Cc3ccncc3)C[C@@H]12)N1CCOCC1.O=C(O)C(F)(F)F.O=C(O)C(F)(F)F — lower, 3.799%
- O=C(Nc1cnccn1)[C@@H]1COC[C@H]2CN(C3CCCC3)C[C@H]21.O=C(O)C(F)(F)F — lower, 2.256%
- O=C(C[C@@H]1COC[C@H]2CN(C(=O)c3cccnc3)C[C@@H]12)N1CCOCC1.O=C(O)C(F)(F)F — higher, 132.5%
- Cc1cnc(CNC(=O)C[C@@H]2COC[C@H]3CN(C4CCC4)C[C@@H]23)cn1 — lower, -2.895%
- COc1cc(N2C[C@H]3CN(C(=O)c4cccnc4)C[C@H]3C2)ncn1.O=C(O)C(F)(F)F — lower, -0.6433%
- COCc1nn(CC2CC2)c2c1CN(Cc1ccco1)CC2.O=C(O)C(F)(F)F — lower, -26.88%
- Cc1cc(NC(=O)CN(CC(C)O)c2ccccc2)on1 (stereo not drawn) — lower, -1.303%
- CC(=O)N1N=C(COc2ccc(C)cc2)OC1c1ccc(N(C)C)cc1 (stereo not drawn) — higher, 128.5%
- COc1ccc(C2OC(COc3ccc(C)cc3)=NN2C(C)=O)cc1 (stereo not drawn) — higher, 120.9%
- COc1ccc(OCc2nc(C(=O)N3CCC(NC(C)=O)C3)co2)cc1 (stereo not drawn) — lower, 5.881%
- CC(=O)N(C)Cc1ccc(OCc2cccs2)cc1 — lower, 14.59%
- COc1ccc(C2OC(COc3ccccc3Br)=NN2C(C)=O)cc1 (stereo not drawn) — lower, -8.819%
- COc1cc(C(=O)N(CCC#N)Cc2ccccn2)cc(OC)c1C — lower, 1.954%
- O=C(CC1CCN(CCN2CCCCC2)CC1)N1CCOCC1 — lower, -17.01%
- O=C(NCC1CCN(CCc2ccccc2)C1)NCC1(O)CCC1 (stereo not drawn) — lower, -8.264%
- O=C(CC1CCN(CCc2ccccc2)CC1)N1CCCOCC1 — higher, 161.2%
- O=C(CC1CCN(CCc2ccccc2)CC1)NC1CCOCC1 — higher, 134.1%
- O=C(Cc1cnn(-c2ccccc2)n1)NC1CCOCC1 — lower, 19.75%
- O=C(CC1CN(Cc2ccccc2)CCO1)NC1CCCC1 (stereo not drawn) — lower, 4.16%
- CCCc1nc(CNC(=O)Cc2csc(C)n2)cs1 — lower, -2.31%
- Cc1nn(C)c(C)c1-c1ccnc(N(C)Cc2nc(C(C)C)no2)n1 — lower, -10.91%
- Cc1nn2cccnc2c1C(=O)NCc1ccccc1OC1CCC1 — lower, -16.31%
- O=C(c1cccnc1O)N1CCOC(Cc2cccc(C(F)(F)F)c2)C1 (stereo not drawn) — lower, 16.06%
- O=S(=O)(NCCCN1CC=CC1)c1cncc(Cl)c1 — lower, -17.29%
- CCOCC(O)c1nc2c([nH]1)CC(C)(C)CNC2=O (stereo not drawn) — lower, 90.67%
- CC1(C)CNC(=O)c2nc(-c3nnn[nH]3)[nH]c2C1 — lower, 23.12%
- CC1(C)CNC(=O)c2nc(-c3nnc(-c4ccccc4)[nH]3)[nH]c2C1 — lower, 3.309%
- CC1(C)CNC(=O)c2nc(-c3n[nH]c(=O)[nH]3)[nH]c2C1 — lower, -9.314%
- CC1(C)CNC(=O)c2nc(CCN3CCC(C(N)=O)CC3)[nH]c2C1 — lower, -47.56%
- CCC(O)c1nc2c([nH]1)CC(C)(C)CNC2=O (stereo not drawn) — higher, 130.2%
- CC1(C)CNC(=O)c2nc(CCN3CCC(O)CC3)[nH]c2C1 — lower, -46.57%
- Cc1cc(OCC(O)c2nc3c([nH]2)CC(C)(C)CNC3=O)ccc1Cl (stereo not drawn) — lower, 90.28%
- CC1(C)CNC(=O)c2nc(-c3ccccc3)[nH]c2C1 — lower, 3.068%
- CC(C)(C)CNS(=O)(=O)C1CS(=O)(=O)c2ccccc21 (stereo not drawn) — lower, -2.538%
- CCN(C)S(=O)(=O)N1CCC(C(O)c2ccc(F)cc2)CC1 (stereo not drawn) — lower, -5.224%
- Cc1n[nH]/c(=N\C(=O)c2c3c(nc4onc(C)c24)CCC3)s1 — lower, 84.01%
- Cc1noc2nc3c(c(C(=O)/N=c4\[nH]nc(C(C)C)s4)c12)CCC3 — higher, 96.48%
- COCc1n[nH]/c(=N\C(=O)c2c3c(nc4onc(C)c24)CCC3)s1 — lower, 76.74%
- Cc1nn(C)c2nc3c(c(C(=O)/N=c4\[nH]nc(C(C)C)s4)c12)CCC3 — higher, 112.1%
- Cc1nc(C)c(CNC[C@@]2(COc3cccnc3)C[C@@H](O)[C@@H](O)C2)s1.Cl.Cl — lower, 0.5308%
- O=C(CCn1cccn1)N1C[C@@H]2CC[C@H](C1)N(Cc1ccccn1)C2=O — lower, 2.815%
- Cl.NCCCNS(=O)(=O)Cc1ccc(Br)cc1 — lower, -40.39%
- CCCc1nc(CNc2nc(C)nc3oc(C)nc23)cs1 — lower, -12.23%
- COc1ccc(C(=O)N2CCC(Oc3ccccc3C)(C(=O)O)CC2)o1 — lower, -4.68%
- Cc1noc2nc3c(c(C(=O)/N=c4\[nH]ncs4)c12)CCC3 — higher, 123.1%
- Cc1cs/c(=N\C(=O)c2c3c(nc4onc(C)c24)CCC3)[nH]1 — higher, 113%
- COCc1noc(C2(c3ccc(F)cc3)CCOCC2)n1 — lower, -32.93%
- O=S(=O)(NCC1CCN(CCN2CCOCC2)C1)c1ccccc1F (stereo not drawn) — lower, 14.41%
- CC(=O)NCC(=O)N1CCn2cc(CN3CCN(C)CC3)nc2C1.O=C(O)C(F)(F)F.O=C(O)C(F)(F)F — lower, -9.16%
- Cn1ccnc1CC1CCCN(C(=O)Cc2ccccc2)C1 (stereo not drawn) — higher, 107.6%
- Cn1ccnc1CC1CCCN(C(=O)Nc2cccn(C)c2=O)C1 (stereo not drawn) — lower, -3.094%
- Cn1ccnc1CNC(=O)N1CCCC(Cc2nccn2C)C1 (stereo not drawn) — lower, -2.047%
- CC(=O)N1CCCC(Cc2nccn2C)C1 (stereo not drawn) — higher, 104.6%
- CN(CCc1ccccc1)C1CCCN(Cc2nccn2C)C1 (stereo not drawn) — lower, -2.668%
